From PubChem BioAssay
MCF10A rerep – induces DNA re-replication in MCF 10a normal breast cells; MCF 10A DNA re-replication, Hoechst nuclear intensity, 48 h; Potency, µM (top dose mostly 46.1 µM), without a hit: top-dose activity, positive = re-replication, hits mostly activators; actives 2.9% (n = 350,000); further: % of control where 0% means no effect; nearly all actives have a fitted effect of over 50% in size
HT1080 IDH1KD tx – toxicity to HT-1080 IDH1 knockdown cells (counter line); HT-1080 IDH1 knockdown viability, ATP luminescence, 48 h; Potency, µM (titrated, usually from 46.1 µM), for the others: top-dose activity, negative = toxicity, hits mostly cytotoxic; actives 2% (n = 360,000); AID 686971;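 further: 0% = DMSO wells and -100% = cell-free medium wells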
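Using the IDH1-knockdown HT-1080 line run in the same batch and compound series as the NT line, viability after 48 h at 37 °C was determined by CellTiter-Glo luminescence and expressed as % activity.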
KB-V1 cytotox – KB-V1 MDR subline cytotoxicity; KB-V1 MDR cells viability, CellTiter-Glo, 72 h; Potency, µM (series often up to 46.1 µM), most hits filed as cytotoxic; actives 3.4% (n = 400,000); AID 1347076; further: on the % scale 0 is the no-effect control and ±100 the full control effect; nearly all actives have a fitted effect of over 60% in size
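Luminescent ATP read-out (CellTiter-Glo, 10 min) measures survival of drug-selected KB-V1 MDR cells after 72 h, 37 degrees C compound exposure. Medium: phenol-red-free DMEM, 10% FBS. Values from fitted concentration-response curves.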
KB-3-1 tox – kills parental KB-3-1 adenocarcinoma cells; Potency, µM (series often up to 46.1 µM), usual class: cytotoxic; KB-3-1 viability, CellTiter-Glo ATP luminescence, 72 h; AID 1347075; actives 1.4% (n = 400,000); further: on the % scale 0 is the no-effect control and ±100 the full control effect; nearly all actives have a fitted effect of over 60% in size
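Luminescent ATP read-out (CellTiter-Glo) measures survival of drug-naive KB-3-1 cells after 72 h compound exposure at 37 °C. Titration series was screened from lowest to highest concentration, with DMSO vehicle plates as background controls.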
SW480 rerep – induces DNA re-replication in SW480 colon adenocarcinoma cells; SW480 DNA re-replication, Hoechst DNA content imaging, 48 h; AID 624297; Potency, µM (doses to about 46.1 µM), for inactives: at the top dose re-replication activation, actives largely listed as activators; actives 1.8% (n = 340,000); further: % of control where 0% means no effect; nearly all actives have a fitted effect of over 55% in size
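SW480 cells exposed to compounds for 48 hr at 37 C, 5% CO2, then Hoechst-stained 40 min. Nuclear DNA content imaged by fluorescence scanning (405 nm excitation, 500-530 nm emission); re-replication scored as increased high-intensity nuclei.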
HT1080-NT tox – kills 2HG-producing HT-1080-NT fibrosarcoma cells. HT-1080-NT fibrosarcoma viability, CellTiter-Glo ATP luminescence, 48 h. Potency, µM (series often up to 46.1 µM), without a hit: at the highest dose activity, negative = less viability, usual class: cytotoxic. actives 1.6% (n = 360,000);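 further: NT is the 2HG producing partner of a matched IDH1 knockdown line; 0% = DMSO-treated cells and -100% = media-only wells without cells; nearly all actives have a fitted effect of over 55% in size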
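Luminescent CellTiter-Glo readout after 48 hours of compound exposure at 37 degrees C defined viability of HT-1080-NT cells. Activity was normalized to DMSO wells and cell-free media wells; concentration-response curves were fitted and assigned curve classes.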
* = called active by the depositor; i = inactive; u = inconclusive; x = no result shown; [ ] = another dose, or the depositor's remark. In the library only some 7.9% were active in any assay of this set; here they are far more common. The call rests on the fitted dose curve; in most records, active means well fitted curve in the direction sought with a large enough effect; inconclusive means small, poorly fitted or top-dose-only effect, or another doubt; inactive means no such curve, though single readings can be large; an effect the other way counts as inactive or inconclusive. Potency means the concentration at half of the fitted maximal effect.

SMILES	MCF10A rerep	HT1080 IDH1KD tx	KB-V1 cytotox	KB-3-1 tox	SW480 rerep	HT1080-NT tox
Cc1ccccc1CN1Cc2cccc3c2[C@H](C=CC3)CC1=O	x	x	u	i	x	x
CCOC(=O)C(=CNc1cc(C)ccc1C)C(=O)OCC	9.0%	13.7%	13µM*	i	-2.5%	1.2%
CCOc1ccccc1N1CC(c2nc3ccccc3n2CCOc2ccc(OC)cc2)CC1=O (stereo unspecified)	x	x	5.8µM*	i	x	x
CC(C)C[C@@]12C(=O)N(c3ccc(Br)cc3)C(=O)N1[C@H](c1ccc(Br)cc1)[C@@H]1C(=O)N(C(C)(C)C)C(=O)[C@@H]12	1.5%	-9.6%	i	i	3.9%	-25.9%
CCCCc1cc(=O)oc2cc(C)cc(OCC(=O)N3C[C@H]4C[C@@H](C3)c3cccc(=O)n3C4)c12	u	-3.7%	i	u	1.84µM*	4.6%
O=[N+]([O-])c1ccc(Sc2nnnn2-c2ccccc2)nc1	3.66µM*	20.6µM*	u	u	6.51µM*	16.4µM*
O=C(Nc1ccc2c(c1)CCC2)Nc1ccccc1F	0.1%	-19.9%	i	i	0.9%	-19.9%
Cn1c(=O)c2c(nc(Sc3ncccn3)n2Cc2ccccc2Cl)n(C)c1=O	u	0.3%	23.1µM*	i	-12.6%	3.8%
COc1ccc(NC(=O)C(C)(C)Oc2ccc(Cl)cc2)cn1	1.1%	4.7%	14.6µM*	i	-2.1%	9.1%
COc1cccc(CN(CC(=O)NC2CCCC2)C(=O)CCC(=O)Nc2cc(C)on2)c1	-0.4%	18.8%	i	i	-8.7%	10.4%
NC(=O)C1CCCN(C(=O)NC2CCCCC2)C1 (stereo unspecified)	0.8%	8.8%	i	i	3.0%	17.3%
O=C(Nc1cc(Cl)ccc1Cl)c1cc(S(=O)(=O)N2CCc3ccccc3C2)ccc1F	x	x	i	i	x	x
COc1ccc(C2=NOC(Cn3nc(-c4ccccc4)cc3C(=O)NCc3cccs3)C2)cc1 (stereo unspecified)	9.3%	-1.7%	i	i	u	-4.3%
Cc1cccn2c(CNCCc3ccco3)c(C(=O)N3CCOCC3)nc12	u	-7.2%	x	x	-4.7%	-0.6%
CCOC(=O)C1=C(CC)Nc2ccccc2N=C1NC(=O)c1ccc(OC)c(S(=O)(=O)N2CCCCC2C)c1 (stereo unspecified)	3.66µM*	-25.7%	u	i	8.0%	-1.8%
CC(=O)Nc1cccc(-c2ccnc3c2CC(C)(C(=O)NCc2cccc(Cl)c2)O3)c1 (stereo unspecified)	x	u	u	14.6µM*	x	u
C=CCn1c(=NC(=O)c2ccc(S(=O)(=O)N3CCCc4ccccc43)cc2)sc2cc(S(N)(=O)=O)ccc21	28.2%	-10.7%	i	i	3.9%	-1.7%
CC(O)C(=O)N/N=C/c1cccc2ccccc12 (stereo unspecified)	-0.6%	7.9%	u	u	-13.0%	7.1%
CCOC(=O)c1cnc(-n2nc(C)cc2C)nc1NNc1nc(C)cc(C)n1	-1.1%	0.3%	i	i	-22.7%	1.7%
C/C(=N/NC(=O)CSc1nc2ccccc2s1)c1ccncc1	29.1%	-4.4%	i	i	-1.1%	-14.1%
Oc1c(Cl)cc(Cl)cc1C1=NNC(c2ccc(Cl)cc2)C1 (stereo unspecified)	16.4µM*	-20.2%	u	i	u	0.5%
O=c1c2ccc(Cl)cc2nc2n1CC/C2=C\c1cccc(O)c1	u	-2.8%	u	u	u	-22.5%
CC1(C)C2([N+](=O)[O-])CN3CC1([N+](=O)[O-])CN(C2)C3C(O)C(O)C(O)CO (stereo unspecified)	-2.3%	12.4%	i	i	10.3µM*	-5.3%
Cc1ccc(OCC(O)Cn2c(=N)n(CCN3CCCCC3)c3ccccc32)cc1 (stereo unspecified)	u	u	23.1µM*	20.6µM*	u	16.4µM*
Cc1ccccc1NCc1ccc([N+](=O)[O-])s1	4.61µM*	-2.9%	i	u	u	u
SMILES	MCF10A rerep	HT1080 IDH1KD tx	KB-V1 cytotox	KB-3-1 tox	SW480 rerep	HT1080-NT tox
CO/N=C(/C(=O)N[C@@H]1C(=O)N2C(C(=O)O)=C(CSc3cnns3)CS[C@H]12)c1csc(N)n1	0.3%	x	x	x	-4.6%	x
CCN(Cc1ccc(OC)c(F)c1)C(=O)C1CCCO1 (stereo unspecified)	-2.9%	4.2%	i	i	-16.4%	5.5%
Cc1cccc(CNc2ncnc3ccc(-c4ccc5c(c4)OCCO5)cc23)c1	u	x	i	8.2µM*	21.3%	x
Clc1nc(NCC2CCCO2)c2[nH]cnc2n1 (stereo unspecified)	x	x	i	u	x	x
CCOC(=O)c1c(C)n(C)c2ccc(OCC(O)Cn3c(C)nc4ccccc43)cc12 (stereo unspecified)	u	u	13µM*	i	15.1%	-26.1%
COc1ccc(-c2cc3nc[nH]c(=O)c3s2)cc1	19.0%	1.2%	i	i	-8.9%	-15.0%
O=C(CS(=O)(=O)c1ccccc1)Nc1nc(-c2ccccc2)cs1	-3.2%	-2.6%	i	i	-3.4%	-3.3%
Cn1c(=O)c(C(=O)NNC(=O)c2ccc(Br)cc2)c(O)c2ccccc21	23.1µM*	14.6µM*	u	25.9µM*	21.2%	20.6µM*
COc1ccccc1CNn1c(-c2cccc(C)c2)nc2ccccc2c1=O	13.8%	-5.3%	23.1µM*	i	-4.0%	-1.0%
Cc1nc(C#N)nc(Oc2ccccc2)c1Cl	x	19.6%	x	x	x	16.3%
O=C(CSc1nnc(-c2ccco2)n1Cc1ccccc1)c1ccc(F)cc1	9.5%	15.7%	9.2µM*	i	2.7%	-1.2%
C/C=C(\C)C(=O)NNC(=O)c1sc(-c2ccccc2)nc1C	-2.7%	12.7%	i	u	-0.6%	u
COc1cc2c(cc1NS(=O)(=O)N1CCCCC1)oc1ccccc12	10µM*	u	i	i	u	u
CCCCCCCCCCOC(=O)C[N+](C)(C)C/C=C(/C)Cl	23.1µM*	-10.3%	i	i	5.3%	-8.3%
Cc1ccc(S(=O)(=O)Nc2ccccc2CNc2ccc(Br)cn2)cc1	u	-24.2%	5.8µM*	23.1µM*	u	-16.1%
